Source: the supplement of paper PMC3334620
Over roughly 33,000 sequences, “E-score (-0.5 to 0.5)” has its median near -8e-05; the highest 2% begin near 0.23. What follows is part of a selection rich in the highest values, with near analogues and random picks from the rest.

Molecular target: T1, Nrg2 (UniProt P38082)
T1 sequence: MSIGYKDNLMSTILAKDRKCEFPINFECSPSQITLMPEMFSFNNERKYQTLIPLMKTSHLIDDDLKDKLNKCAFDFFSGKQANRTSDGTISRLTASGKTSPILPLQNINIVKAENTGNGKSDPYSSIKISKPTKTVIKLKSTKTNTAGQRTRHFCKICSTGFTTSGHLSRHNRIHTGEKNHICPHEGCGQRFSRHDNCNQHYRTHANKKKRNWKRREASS
Assay: PBM E-score (8-mer binding enrichment) (E-score (-0.5 to 0.5)); higher = stronger / more preferred TF binding
Settings: protein concentration: 100 nM; construct: GST-full length
How it was run: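 Detection of bound protein used fluorescent anti-GST, with scans normalised by masliner. The proteins were GST-tagged yeast transcription factors applied at about 100-200 nM to universal all-10-mer Agilent arrays made double-stranded by primer extension. Each ungapped eight-base word, pooled with its reverse complement, was scored with an E-score from the Universal PBM Analysis Suite.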

Sequence | PBM E-score
AACTCGGC | 0.245
AATATATG | 0.225
GGCTGTTA | -0.00387
AAGACTCA | -0.249
GTAAATTA | -0.132
AGCGCGCG | 0.274
GCCCACCC | 0.184
GTAAATAC | -0.0746
ATACCCTA | 0.119
TGCAGAAA | 0.104
ATAATCAG | 0.0745
ATTCGTCC | 0.27
ATACAAAT | 0.173
CCAACCCA | -0.242
ACTACCTG | 0.0949
GACCCTAC | 0.184
GAATATGA | -0.0524
AGTATTTA | 0.0065
AGTAAGGA | -0.00565
CAGCGCCG | -0.09
CCTTCGCC | -0.31
AGCAAATC | 0.147
ATCATAGG | -0.0259
TATAAGAA | 0.12
AAGGGATC | 0.135

Sequence | PBM E-score
CAAATGCG | 0.268
CTTTAGTA | -0.00347
AGCCCTGA | 0.0189
CGGCGCCG | 0.25
GGGGTCAC | -0.0806
TACCCCCA | -0.159
TGGTGAAA | -0.0676
AACCCCAT | 0.07
GATACTAC | 0.13
AATTCAAG | 0.0675
AAGGGGCG | -0.117
ATAATACG | 0.18
CGGGGGAC | -0.242
AAATTGGG | 0.0734
CAGTACGA | 0.206
AAGAAGCC | 0.162
AATAAGAA | 0.233
CCCGACCG | -0.0769
CTACAAAG | 0.116
AAAGTCTA | -0.0546
AGGCTTCC | 0.0147
ATCAACCA | 0.0788
AAATTGTC | 0.24
GCAGGGCC | 0.101
AGTTCTAG | -0.0512

Sequence | PBM E-score
GATTAAAA | 0.157
CGAACTGC | -0.0594
ACTCGTTG | -0.109
CAGATTAC | -0.0348
ATTAACAC | 0.246
AAAGGTCC | 0.0985
AAATCTTG | 0.0495
AGGGACGC | 0.196
GTTTATTA | 0.194
AATATTAC | 0.14
CTGGCGCC | 0.281
GTGGAATA | -0.013
ACTCCTCA | -0.24
AAACCGCG | 0.266
AACCCCAG | 0.237
ACAGGGGC | 0.0717
ATATAACC | 0.145
AGTGCAAG | 0.156
GAGGGTCC | 0.282
GCTCATTA | -0.058
CAAAAAAC | 0.079
CCACCACG | 0.00854
GCAAGAGA | -0.12
AAGGTCCA | 0.073
AATACAAA | 0.269

Sequence | PBM E-score
AACCTCTA | -0.1
TCCGTACA | 0.146
AATCGTGT | 0.164
CGGGACCG | -0.0394
GAACAGAA | 0.0366
ACGCCCCA | 0.179
ATTATCGC | 0.254
AGTCCCTG | 0.294
ATACTATC | 0.013
AACCCCTA | 0.25
AATGAAGA | 0.14
CAATTGCA | -0.0952
AAAATCAT | -0.0452
ACGAATGA | 0.156
CGTCCGAG | 0.0587
CGCGGGCC | 0.176
GGGGACCA | 0.0565
ACGTGGCT | -0.0848
ATCCTGAA | 0.125
AGCCCCAT | -0.0124
CAGGGCCA | -0.0826
ACACAGGG | 0.238
ACTCTATG | 0.056
CAAGGGAA | 0.0785
AACTTTGA | -0.0178

Sequence | PBM E-score
CCCTCATC | -0.0723
ATGGTGGA | -0.0629
AAATTCGG | 0.205
CTAAATAC | 0.0507
AAGCTTCC | -0.206
CAAGGGAG | -0.0764
AGGGGATC | 0.0237
CCCTGACC | 0.3
ATTCATAC | 0.238
GTATCGAC | 0.123
ATCCTTGC | -0.0413
AAATTGTA | 0.0349
TCTCAACA | 0.0641
AAGCGCTC | 0.0396
GACCAAGA | 0.0552
ATCATTTA | 0.0968
TAATACAA | 0.235
ATACAACA | 0.246
CGACCAAA | 0.222
GGCAGAAA | 0.286
CCATTCAC | 0.0939
AATGCGAG | 0.107
GAATATTA | 0.232
CATAGTCG | -0.0054
GCAGCATA | 0.0385

Sequence | PBM E-score
GCAGCTGA | 0.0488
CCCATACG | -0.0789
AGGCTTGC | -0.173
GTGCATCA | 0.129
GGTTCACA | 0.103
GTAAACAC | -0.0176
ACACTTCA | 0.103
CTTCTCTA | -0.137
CAGGGTGC | 0.19
ATAAACCA | -0.0416
ATGCCCAT | -0.093
ACTATATA | 0.23
ACTACAGG | 0.237
CAAAGCAC | -0.0605
ATTACAGG | 0.312
TCCGGTAA | -0.0902
AGACTGAC | -0.1
CTGGCCTA | -0.0943
CATCATTA | 0.231
AGGGACCC | 0.337
CTCATTTC | -0.0953
CTGCTTTC | 0.104
AGTAGATA | 0.249
ACGAAGCC | -0.0825
AAATTCGC | 0.234

Sequence | PBM E-score
CCTGTATA | 0.0265
CAAACCAA | 0.214
GGACCCCC | -0.144
AGGGACGA | 0.248
CGGACGAA | 0.233
ATATCGCG | 0.331
CCAGGGAC | 0.366
CGAATCAA | 0.22
TCCCTGAA | 0.25
GATCGCGA | 0.168
ATCCCGCA | 0.08
AGCGTCGC | -0.0577
CGCGCAGC | 0.0142
ATGTCCTC | 0.0325
GACAGTAA | 0.0902
CCAGGGTC | 0.392
ATCTGAGG | 0.0579
ATTAGTGA | 0.114
AAAGATAG | -0.188
CTACTATA | 0.143
AACGTTTC | -0.144
ATCCTCAG | 0.1
